Reference: PubChem BioAssay AID720519 (National Center for Advancing Translational Sciences (NCATS), 2013)
Records with an inconclusive call do not appear. Active and inactive are the calls of the source. Calls follow the shape of the dose curve; as a rule, active = well fitted activation curve with a large enough effect; inconclusive = small, poorly fitted or top-dose-only effect; inactive = flat fitted curve, though single readings scatter.

Assay: qHTS for Inhibitors of Cell Surface uPA Generation: Confirmatory Assay for Cherry-picked Compounds
Settings: cell surface uPA activity generation, qHTS confirmation; series mostly up to 115 µM
Outline: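 RAW 264.7 cells at 4000/well, incubated overnight, then treated with compounds. After 24 h at 37 C, viability was read by ATPlite luminescence. An increase in signal indicates blocked uPA-dependent LF entry.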

Potency, inactive:
O=[N+]([O-])c1ccccc1C=NNC(=S)NN=Cc1ccccc1[N+](=O)[O-]
CCOc1ccc(-n2cnc3scc(-c4ccc(OC)c(OC)c4)c3c2=O)cc1
CC1Cc2nc(SCC(=O)N3CCCC3)n(C)c(=O)c2S1 (stereo not drawn)
CC(C)c1ccc(NC(=O)COc2ccc(S(=O)(=O)N3CCOCC3)cc2)cc1
CC(C)C(=O)Nc1nnc(SCc2cccc(F)c2)s1
CCN(CC)S(=O)(=O)c1cc(NC(=O)COC(=O)C2CCC2)ccc1C
COc1cccc(C(=O)NCC(c2ccco2)N2CCc3ccccc3C2)c1 (stereo not drawn)
O=c1[nH]c2c(s1)C(c1ccc(O)cc1)C1C3CCC(C3)C1S2 (stereo not drawn)
CC(C)Cn1cnc2c1c(=O)[nH]c(=O)n2Cc1ccccc1
CCOc1cc(N2CCOCC2)c(OCC)cc1NC(=O)c1[nH]c(C)c(C(C)=O)c1C
C=CCOC(=O)C1=C[C@H](c2ccc(C(F)(F)F)cc2)[C@@H](CCCO)[C@H](OCC)O1
Cc1ccccc1C(=O)NCC(=O)Nc1ccc(C)c(S(=O)(=O)N2CCCCCC2)c1
Cc1ccnc(NS(=O)(=O)c2ccc(NC(=O)C3C4C=CC(C4)C3C(=O)O)cc2)n1 (stereo not drawn)
CSc1nc(-c2ccccc2)nc(C(Cl)Cl)n1
OCC[C@@H]1C[C@H](O)[C@@H](O)[C@]2(OCCc3ccccc32)O1
COc1ccc(-n2ncc3c(=O)n(CC(=O)NC(C)C)cnc32)cc1
COc1ccccc1N=Nc1c(C)[nH]n(-c2ccccc2)c1=O
Cc1cc(N2C(=O)C(O)=C(C(=O)c3ccco3)C2c2ccc(Cl)cc2)no1 (stereo not drawn)
O=C(NCCCN1CCCC1=O)c1cccc(Oc2ccccc2)c1
CCN(CC)S(=O)(=O)c1ccc(C(=O)Nc2nnc(COC)o2)cc1
Cc1cccn2c(CNCC(C)Oc3cccnc3)c(C(=O)N3CCOCC3)nc12 (stereo not drawn)
C[C@H](O)[C@@H]1C(=O)N2CCc3ccc(-c4cccc(F)c4)cc3[C@@H]2C[C@@H]1N(C)C(=O)C(C)(C)C
O=C(OCC(=O)N1CCOCC1)c1c(Cl)ccc(Cl)c1Cl
O=C(c1cc2cc([N+](=O)[O-])ccc2s1)N1CCOCC1
CCOc1ccccc1C(=O)NC1CCN(CC(=O)Nc2cc(OC)ccc2OC)CC1
CC(=O)COc1ccc2c(-c3cccc([N+](=O)[O-])c3)cc(=O)oc2c1
COCCNS(=O)(=O)c1cc(OC)c(C)cc1C
CNC(=O)[C@@H]1CCC(=O)N1
Clc1ccc(-c2nc3ccccn3c2CN2CCSCC2)cc1
COc1ccc(Nc2nc(-c3ccccc3)c(C(=O)Nc3cccnc3)s2)cc1
COc1ccc(C2=NS(=O)(=O)N(C)C(C(=O)NCc3ccccn3)=C2)cc1
COc1cccc(C(=O)NCc2ccc3[nH]c(C)cc3c2)c1
Cc1ccc(S(=O)(=O)N2CCC(C(=O)OC(C)C(=O)NC3CCCCC3C)CC2)cc1 (stereo not drawn)
CC(C)Cn1cnc2c(N)nc3ccccc3c21
Cc1cccc(C(=O)Nc2cc(=O)n(C)c(=O)n2C)c1
Clc1ccccc1N1CCN(c2ncnc3nc[nH]c23)CC1
O=C(c1cc(COc2c(F)cccc2F)on1)N1CCc2ccccc2C1
CN(CCC#N)C(=S)Nc1ccc(Oc2ccccc2)cc1
